Experimental data reported in PubChem BioAssay (Tox21).
Records with an inconclusive call do not appear. Active and inactive are the calls of the source. Unless noted, the call rests on the fitted dose curve; in most records, active means well fitted curve in the direction sought with a large enough effect in the repeat runs; inconclusive means weak or mixed curves; inactive means no such curve, though single readings can be large; an effect the other way counts as inactive or inconclusive.

Key:
[1] = qHTS assay to identify small molecule HDAC inhibitors (AID 1259364); further: top concentration of the series differs between compounds; nearly all actives have a fitted effect of over 45% in size
In short: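 Wild-type HCT-116 cells were plated overnight, exposed to compounds for 2 h at 37 °C, then given HDAC-Glo class I/II luminogenic reagent for 30 min at room temperature before luminescence was read.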

[2] = qHTS assay to identify small molecule HDAC inhibitors - cell viability counter screen (AID 1259365); further: series mostly up to about 92 µM; nearly all actives have a fitted effect of over 50% in size
In short: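 To flag cytotoxic hits, 1,500 wild-type HCT-116 cells per well, plated the day before, receive test compounds for 2hr at 37 C before CellTiter-Glo reagent and a luminescence read.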

[3] = qHTS assay to identify small molecule agonists of the sonic hedgehog signaling (Shh) pathway - cell viability counter screen (AID 1259366); further: nearly all actives have a fitted effect of over 50% in size
In short: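 Fluorescence from CellTiter-Fluor reports live cells in this counter screen. NIH/3T3-derived Gli1-Luc reporter cells receive test compounds for 24hr at 37C; reagent goes in at 23hr.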

[4] = qHTS assay to identify small molecule agonists of the sonic hedgehog signaling (Shh) pathway (AID 1259368; calls by dose curve; further: series mostly up to about 92 µM; nearly all actives have a fitted effect of over 15% in size)
In short: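 NIH/3T3-derived 3T3Gli1-Luc cells carrying a stably integrated Gli1 response element–firefly luciferase reporter were plated, left 4 hr at 37 C, then given compounds in DMSO for 24 hr. Luminescence was read 30 min after adding luciferase reagent.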

[5] = qHTS assay to identify small molecule antagonists of the sonic hedgehog signaling (Shh) pathway (AID 1259369; calls by dose curve; further: nearly all actives have a fitted effect of over 45% in size; further: potency means the concentration at half of the fitted maximal effect)
In short: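 NIH/3T3-derived 3T3Gli1-Luc cells with stably integrated Gli1-Luc reporter were preincubated 4hr at 37 C, then given compounds in DMSO plus Shh conditioned medium and incubated 24hr. Firefly luciferase luminescence read after 30min reagent at room temperature.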

[6] = target: Estrogen receptor beta (Homo sapiens) (UniProt Q92731); assay: qHTS assay to identify small molecule agonists of the estrogen receptor beta (ER-beta) signaling pathway (AID 1259377; active means well fitted activation curve with a large enough effect in the signal ratio in the repeat runs, not every such curve was filed as active; the % refers to the signal ratio)
In short: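 Screening used GripTite ER-beta-UAS-bla cells held in 2% charcoal-stripped FBS medium. After overnight (16 hr) compound incubation at 37C, beta-lactamase activity was detected with a FRET substrate by fluorescence.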

[7] = target: Estrogen receptor beta (Homo sapiens) (UniProt Q92731); assay: qHTS assay to identify small molecule antagonists of the estrogen receptor beta (ER-beta) signaling pathway (AID 1259378; active means well fitted inhibition curve with a large enough effect in the signal ratio in the repeat runs, not every such curve was filed as active; the % refers to the signal ratio)
In short: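 ER-beta-UAS-bla HEK293T cells in 2% charcoal-stripped FBS medium treated with compound plus 1nM final 17-beta-estradiol for 16 hr at 37C. Beta-lactamase reporter read by FRET substrate fluorescence after 2 hours at room temperature.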

[8] = qHTS assay to identify small molecule agonists of the androgen receptor (AR) signaling pathway in the presence of an antagonist - cell viability counter screen (AID 1259379); further: nearly all actives have a fitted effect of over 25% in size; further: potency means the concentration at half of the fitted maximal effect
In short: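 MDA-kb2 human breast carcinoma cells (stable MMTV-luciferase, AR/GR responsive) were seeded 3,000 cells/well, pre-incubated 5 hr at 37C without CO2, then given 3.0uM nilutamide and compounds at 15 concentrations for 16 hr. Viability was read by CellTiter-Fluor fluorescence.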

[9] = qHTS assay to identify small molecule agonists of the estrogen receptor beta (ER-beta) signaling pathway - cell viability counter screen (AID 1259380); further: nearly all actives have a fitted effect of over 30% in size; further: potency means the concentration at half of the fitted maximal effect
In short: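 ER-beta-UAS-bla HEK293T cells in medium with 2% charcoal-stripped FBS were preincubated 6 hr at 37C, dosed with compound in DMSO for 16 hr, then after the bla read, CellTiter-Glo was added for 30 min at room temperature; luminescence recorded.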

[10] = qHTS assay to identify small molecule antagonists of the estrogen receptor beta (ER-beta) signaling pathway - cell viability counter screen (AID 1259382); further: nearly all actives have a fitted effect of over 55% in size; further: potency means the concentration at half of the fitted maximal effect
In short: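 ER-beta-UAS-bla HEK293T cells (2,000/well, 2% charcoal-stripped FBS) were pre-incubated 6 hr at 37C, then given compound plus 1nM final 17-beta-estradiol for 16 hr. Viability was read in the same wells by CellTiter-Glo luminescence after 30 min at room temperature.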

[11] = qHTS assay to identify small molecule agonists or antagonists of the thyroid stimulating hormone receptor (TSHR) signaling pathway - wild type cell line counter screen (AID 1259384; calls by dose curve)
In short: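 Wild-type Hek293 cells, 800/well, 18 h at 37C, then compound with Ro20-1724 for 30 min RT. cAMP by HTRF (cAMP-d2/anti-cAMP cryptate), 1 h RT, fluorescence read. 15 concentrations, triplicates.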

[12] = target: Thyrotropin receptor (Homo sapiens) (UniProt P16473); assay: qHTS assay to identify small molecule antagonists of the thyroid stimulating hormone receptor (TSHR) signaling pathway (AID 1259385; calls by dose curve; further: nearly all actives have a fitted effect of over 20% in size)
In short: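 TSHR-HEK293 cells (800/well) plated 18 h, then compounds with Ro20-1724 and TSH at 1.5 ng/mL final, 30 min at room temperature. cAMP quantified by HTRF (cAMP-d2/anti-cAMP-cryptate, 1 h); 15 concentrations in triplicate.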

[13] = qHTS assay to identify small molecule agonists of the estrogen receptor alpha (ER-alpha) signaling pathway in the presence of an antagonist - cell viability counter screen (AID 1259386);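 further: series mostly up to about 92 µM; cells exposed to compounds for 22 h at 37 °C before the viability read; nearly all actives have a fitted effect of over 30% in size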
In short: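 VM7Luc4E2 cells (endogenous full-length ER-alpha, 4×ERE-luciferase) were held 5 days in phenol red-free medium with 10% charcoal-stripped FBS, plated, then given 10.0nM ICI-182,780 and compounds at 15 concentrations for 22hr at 37C; viability read by CellTiter-Fluor fluorescence.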

[14] = target: Progesterone receptor (Homo sapiens) (UniProt P06401); assay: qHTS assay to identify small molecule antagonists of the progesterone receptor (PR) signaling pathway (AID 1346795; active means well fitted inhibition curve with a large enough effect in the signal ratio in the repeat runs, not every such curve was filed as active; the % refers to the signal ratio)
In short: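 Screening used a GripTite HEK293T line with PR-responsive UAS-beta-lactamase. Cells were challenged with compound in the presence of 1 nM R5020 final for 16 hr at 37C; B/G FRET substrate, 2 hr room temperature, fluorescence.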

[15] = qHTS assay to identify small molecule antagonists of the sonic hedgehog signaling (Shh) pathway - cell viability counter screen (AID 1259367); further: nearly all actives have a fitted effect of over 55% in size
In short: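 Seed 3T3 Gli1-Luc cells at 2,000 per well; incubate 4 hr; add compound in DMSO, then conditioned medium; incubate at 37C with 5% CO2; add CellTiter-Fluor after 23 hr; read fluorescence 1 hr later.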

[16] = target: Estrogen receptor (Homo sapiens) (UniProt P03372); assay: qHTS assay to identify small molecule agonists of the estrogen receptor alpha (ER-alpha) signaling pathway in the presence of an antagonist (AID 1259383; calls by dose curve; further: top concentration of the series differs between compounds; nearly all actives have a fitted effect of over 15% in size)
In short: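 VM7Luc4E2 cells (endogenous full-length ER-alpha, 4×ERE-luciferase) were precultured 5 days in phenol red-free medium with 10% charcoal-stripped FBS, given 10.0nM ICI-182,780 (final), then treated with compounds at 15 concentrations for 22hr at 37C; luminescence read with ONE-Glo.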

[17] = target: Progesterone receptor (Homo sapiens) (UniProt P06401); assay: qHTS assay to identify small molecule agonists of the progesterone receptor (PR) signaling pathway (AID 1346784; calls by dose curve; further: nearly all actives have a fitted effect of over 30% in size)
In short: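 Seed PR-UAS-bla HEK 293T cells (2% charcoal-stripped FBS), incubate 6 hr at 37C; add compounds in DMSO, 16 hr at 37C; add LiveBLAzer B/G substrate, 2 hr RT; read fluorescence intensity.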

[18] = target: Androgen receptor (Homo sapiens) (UniProt P10275); assay: qHTS assay to identify small molecule agonists of the androgen receptor (AR) signaling pathway in the presence of an antagonist (AID 1259381; calls by dose curve; further: nearly all actives have a fitted effect of over 15% in size)
In short: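 MDA-kb2 human breast carcinoma cells carrying an MMTV-luciferase reporter (AR- and GR-responsive) were treated with compounds at 15 concentrations plus 3.0uM final nilutamide for 16hr at 37C without CO2; luminescence was read after ONE-Glo addition.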

Measured: Potency

Chain of Estrogen receptor beta (Homo sapiens) (Q92731 whole entry, looked up): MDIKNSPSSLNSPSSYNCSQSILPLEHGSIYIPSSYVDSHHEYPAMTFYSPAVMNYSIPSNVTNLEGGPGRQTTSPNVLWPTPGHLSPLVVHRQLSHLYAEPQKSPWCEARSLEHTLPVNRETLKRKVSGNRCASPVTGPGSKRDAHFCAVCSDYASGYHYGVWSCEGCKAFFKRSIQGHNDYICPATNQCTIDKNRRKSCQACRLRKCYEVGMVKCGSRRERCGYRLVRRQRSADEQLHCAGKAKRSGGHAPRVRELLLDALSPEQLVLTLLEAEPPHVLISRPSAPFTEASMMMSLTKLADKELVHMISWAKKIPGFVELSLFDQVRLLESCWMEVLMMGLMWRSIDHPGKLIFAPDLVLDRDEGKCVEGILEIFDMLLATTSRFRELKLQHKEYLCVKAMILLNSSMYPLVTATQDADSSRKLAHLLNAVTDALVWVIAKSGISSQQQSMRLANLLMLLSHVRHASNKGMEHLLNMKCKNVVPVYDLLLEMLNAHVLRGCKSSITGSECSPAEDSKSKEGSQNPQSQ
Chain of Thyrotropin receptor (Homo sapiens) (P16473 whole entry, looked up): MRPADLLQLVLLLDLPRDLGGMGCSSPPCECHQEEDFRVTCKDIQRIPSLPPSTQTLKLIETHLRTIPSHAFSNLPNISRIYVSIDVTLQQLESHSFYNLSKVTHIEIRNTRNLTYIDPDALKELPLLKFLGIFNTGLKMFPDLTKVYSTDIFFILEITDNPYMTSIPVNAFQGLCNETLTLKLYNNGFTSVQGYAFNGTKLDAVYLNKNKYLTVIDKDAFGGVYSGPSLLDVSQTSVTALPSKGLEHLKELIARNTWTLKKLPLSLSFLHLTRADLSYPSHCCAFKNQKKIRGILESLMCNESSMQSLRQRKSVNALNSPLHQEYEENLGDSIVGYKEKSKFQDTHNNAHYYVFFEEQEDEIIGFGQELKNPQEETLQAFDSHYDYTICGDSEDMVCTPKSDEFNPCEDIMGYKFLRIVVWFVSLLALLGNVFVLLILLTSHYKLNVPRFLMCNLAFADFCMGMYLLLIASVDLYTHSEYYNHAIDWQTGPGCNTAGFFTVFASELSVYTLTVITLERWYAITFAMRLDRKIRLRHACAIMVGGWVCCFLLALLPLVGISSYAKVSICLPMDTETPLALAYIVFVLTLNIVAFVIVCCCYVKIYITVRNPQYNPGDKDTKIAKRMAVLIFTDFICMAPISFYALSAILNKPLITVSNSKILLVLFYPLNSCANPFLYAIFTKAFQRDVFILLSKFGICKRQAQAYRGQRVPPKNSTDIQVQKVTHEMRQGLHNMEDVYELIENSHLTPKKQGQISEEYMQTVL
Chain of Progesterone receptor (Homo sapiens) (P06401 whole entry, looked up): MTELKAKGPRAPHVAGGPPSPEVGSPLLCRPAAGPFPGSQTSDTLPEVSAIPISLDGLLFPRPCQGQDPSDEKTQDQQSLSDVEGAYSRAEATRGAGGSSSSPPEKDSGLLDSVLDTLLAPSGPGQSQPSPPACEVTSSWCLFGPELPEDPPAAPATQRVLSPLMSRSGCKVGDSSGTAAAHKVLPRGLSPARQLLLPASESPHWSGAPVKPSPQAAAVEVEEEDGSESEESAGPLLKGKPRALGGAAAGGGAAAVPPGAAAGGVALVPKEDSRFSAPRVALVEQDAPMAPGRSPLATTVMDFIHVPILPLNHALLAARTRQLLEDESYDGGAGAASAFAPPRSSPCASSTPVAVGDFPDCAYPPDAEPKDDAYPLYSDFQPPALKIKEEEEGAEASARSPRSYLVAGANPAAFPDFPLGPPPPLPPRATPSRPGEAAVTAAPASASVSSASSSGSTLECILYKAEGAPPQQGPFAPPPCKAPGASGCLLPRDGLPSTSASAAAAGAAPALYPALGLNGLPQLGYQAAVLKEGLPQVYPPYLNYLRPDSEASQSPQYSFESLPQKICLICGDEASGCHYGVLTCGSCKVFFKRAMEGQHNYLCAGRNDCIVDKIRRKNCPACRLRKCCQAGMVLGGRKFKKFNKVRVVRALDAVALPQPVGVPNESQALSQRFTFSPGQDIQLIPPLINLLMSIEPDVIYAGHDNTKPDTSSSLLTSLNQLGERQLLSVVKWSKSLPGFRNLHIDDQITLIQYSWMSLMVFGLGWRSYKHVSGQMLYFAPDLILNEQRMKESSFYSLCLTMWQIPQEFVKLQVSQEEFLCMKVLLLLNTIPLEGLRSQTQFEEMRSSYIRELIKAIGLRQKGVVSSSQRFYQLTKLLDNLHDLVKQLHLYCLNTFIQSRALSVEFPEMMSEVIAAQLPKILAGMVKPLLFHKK
Chain of Estrogen receptor (Homo sapiens) (P03372 whole entry, looked up): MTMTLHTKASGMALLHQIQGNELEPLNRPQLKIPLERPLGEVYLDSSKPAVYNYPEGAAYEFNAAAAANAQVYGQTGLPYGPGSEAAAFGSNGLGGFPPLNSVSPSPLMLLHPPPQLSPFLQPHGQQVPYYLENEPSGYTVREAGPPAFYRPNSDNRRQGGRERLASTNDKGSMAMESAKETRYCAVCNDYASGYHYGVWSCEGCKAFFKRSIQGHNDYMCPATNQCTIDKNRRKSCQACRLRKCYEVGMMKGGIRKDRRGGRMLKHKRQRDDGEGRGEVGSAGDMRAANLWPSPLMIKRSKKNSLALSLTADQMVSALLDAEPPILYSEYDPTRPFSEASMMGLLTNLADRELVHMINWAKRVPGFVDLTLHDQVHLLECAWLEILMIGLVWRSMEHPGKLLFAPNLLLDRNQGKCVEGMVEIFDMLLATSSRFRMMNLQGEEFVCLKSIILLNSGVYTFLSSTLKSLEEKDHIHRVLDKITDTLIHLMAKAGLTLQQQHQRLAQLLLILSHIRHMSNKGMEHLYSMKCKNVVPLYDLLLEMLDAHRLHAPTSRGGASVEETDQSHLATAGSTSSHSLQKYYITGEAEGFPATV
Chain of Androgen receptor (Homo sapiens) (P10275 whole entry, looked up): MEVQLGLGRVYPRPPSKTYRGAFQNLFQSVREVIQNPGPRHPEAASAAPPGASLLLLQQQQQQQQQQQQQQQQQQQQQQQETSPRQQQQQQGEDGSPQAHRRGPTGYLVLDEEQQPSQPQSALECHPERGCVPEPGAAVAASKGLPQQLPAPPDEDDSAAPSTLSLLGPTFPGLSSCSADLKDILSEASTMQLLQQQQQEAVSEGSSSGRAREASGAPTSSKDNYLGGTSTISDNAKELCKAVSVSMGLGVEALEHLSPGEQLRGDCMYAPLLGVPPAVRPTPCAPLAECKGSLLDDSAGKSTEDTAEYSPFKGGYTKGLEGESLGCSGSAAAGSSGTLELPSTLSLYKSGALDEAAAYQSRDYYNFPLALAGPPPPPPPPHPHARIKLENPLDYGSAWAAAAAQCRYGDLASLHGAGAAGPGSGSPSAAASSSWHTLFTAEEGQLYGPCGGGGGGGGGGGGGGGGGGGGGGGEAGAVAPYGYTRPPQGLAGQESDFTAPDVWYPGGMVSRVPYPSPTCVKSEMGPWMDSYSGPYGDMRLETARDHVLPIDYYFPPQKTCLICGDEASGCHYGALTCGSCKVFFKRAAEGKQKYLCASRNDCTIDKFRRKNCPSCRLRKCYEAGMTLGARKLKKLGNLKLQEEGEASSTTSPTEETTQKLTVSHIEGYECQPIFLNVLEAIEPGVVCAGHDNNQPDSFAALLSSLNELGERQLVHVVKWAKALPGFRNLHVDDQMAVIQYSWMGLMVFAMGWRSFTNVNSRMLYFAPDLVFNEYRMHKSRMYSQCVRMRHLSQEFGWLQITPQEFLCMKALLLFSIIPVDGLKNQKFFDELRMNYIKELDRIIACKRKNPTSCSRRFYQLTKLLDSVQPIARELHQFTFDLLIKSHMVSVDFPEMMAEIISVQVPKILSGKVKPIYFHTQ

NCc1ccccc1
not listed: [15] | [16] | [17] | [18]
inactive: all other assays above

CN1CCC(=C2c3ccccc3CCc3sccc32)CC1
inactive: [1] | [2] | [15] | [6] | [16] | [12] | [13] | [17]
active: [5] 2.98 µM | [9] 26.6 µM | [10] 21.1 µM

CC(C)CCCCCCOC(=O)c1ccc(C(=O)OCCCCCCC(C)C)c(C(=O)OCCCCCCC(C)C)c1
not listed: [1] | [3] | [14] | [16] | [18]
inactive: all other assays above

CC(=O)c1ccc2c(c1)[C@H](NC(=O)c1ccc(F)cc1)[C@@H](O)C(C)(C)O2
inactive: [1] | [2] | [4] | [5] | [8] | [10] | [12] | [13] | [17] | [14]

O=C(O)c1cccc(N(Cc2cccnc2)c2ccc(OC(F)F)c(OC(F)F)c2)c1
active: [5] 0.969 µM
not listed: [6] | [7] | [9] | [10] | [14] | [15] | [16]
inactive: all other assays above

CCCC[C@H]1CN(CC2CCOCC2)C(=O)OC12CCN(C1(C)CCN(C(=O)c3c(C)ncnc3C)CC1)CC2
not listed: [6] | [7] | [9] | [16] | [18]
inactive: all other assays above

O=C(/C=C/c1ccc(O)c(O)c1)O[C@@H]1C[C@](O)(C(=O)O)C[C@@H](O)[C@H]1O
not listed: [3] | [9] | [11] | [12] | [13] | [16] | [18]
inactive: all other assays above

O=C=NC1CCC(CC2CCC(N=C=O)CC2)CC1 (stereo not given)
active: [5] 43.3 µM | [8] 30.6 µM | [9] 68.6 µM
not listed: [3] | [10] | [13] | [15] | [16] | [18]
inactive: all other assays above

CCCCCC(CO)CCC (stereo not given)
not listed: [1] | [9] | [16] | [18]
inactive: all other assays above

CC(=O)c1c(C)c([N+](=O)[O-])c(C(C)(C)C)c([N+](=O)[O-])c1C
not listed: [6] | [7] | [9] | [14] | [16] | [18]
inactive: all other assays above

CCN(CC)CCOc1ccc2c(c1)C(=O)c1cc(OCCN(CC)CC)ccc1-2
active: [8] 13.3 µM | [9] 18.8 µM | [10] 18.8 µM
inactive: [1] | [2] | [3] | [15] | [4] | [5]
